The whole screen tested about 330,000 compounds, of which fewer than 10 were called active. The call rests on the fitted dose curve; in most records, active means well fitted activation curve with a large enough effect; inconclusive means small, poorly fitted or top-dose-only effect, or another doubt; inactive means no such curve, though single readings can be large or run the other way. These entries were drawn from the full list. Square brackets hold non-standard residues; d marks the D form. Peptide text beside a SMILES is read from it. ξ: configuration not given here. Ac5c = NC1(C(=O)O)CCCC1; ξS = NC(CO)C(=O)O
assay: Activators of T cell receptors: qHTS campaign; conditions: primary human leukocytes, anti-CD3, IL-2 HTRF, 48 h; series mostly up to 9.22 µM
Description: Normally activation of naive T cells requires two signals. 1. A signal through the T cell receptor (TCR) which provides antigen specificity to the response. 2. Signals through co-stimulatory molecules, which are necessary for proliferation, survival and cytokine production. In the absence of co-stimulatory signals T cells are not effectively activated, and may even be rendered anergic or unresponsive to subsequent signaling. This lack of costimulation has been shown in multiple model systems to be a major factor in the limited strength and effectiveness of anti-tumor T cell responses. The goal of this project is to identify small molecule compounds that will stimulate T cell activation in the presence of TCR signaling but in the absence of co-stimulatory signals, thereby allowing activation of naive T cells in the absence of co-stimulation. Identification of such compounds would have clear experimental and clinical applications in instances where desirable antigen-specific immune responses are not generated due to a lack of co-stimulation, for example in the generation of anti-tumor responses. In collaboration between the National Cancer Institute and NIH Chemical Genomics Center, a high-throughput amenable screen was developed to discover small molecules that co-stimulate and activate human T cell receptors. The screen will be carried out using a novel homogeneous time resolved fluorescence energy transfer (HTRF) assay to measure production of the cytokine IL-2 by activated T cells and will be tested against the NIH Molecular Libraries Small Molecule Repository (MLSMR). NIH Chemical Genomics Center [NCGC] NIH Molecular Libraries Probe Centers Network [MLPCN] MLPCN Grant: MH090820-01 Assay Submitter (PI): Richard Hodes, National Cancer Institute, NIH
Primary human leukocytes are incubated with a-CD3 beads and compounds for 48 hr. The amount of secreted IL-2 is then assayed with a HTRF IL-2 kit. The presence of IL-2 cytokine captures the detection reagents and brings the a-IL-2-K and a-IL-2-d2 into close proximity. Upon excitation with 320nm light, the europium cryptate is capable of transferring energy to acceptor molecules within close proximity, resulting in acceptor molecule emission at 665nm.

outcome, inactive:
CN1CCC(N(C)C(=O)c2ccc(Cl)c(S(=O)(=O)Nc3ccc(Cl)cc3)c2)CC1
Cc1cc2c(cc1C)NC1(C[C@H]3CCC(=O)N4CC[C@@H](C1)[C@@H]34)C(=NC(C)(C)CC(C)(C)C)N2 (some centres not stated)
CN(C(=O)c1cccc(NC(=O)Cc2ccc(NC(=O)C3CCCN(C(=O)C4CC4)C3)cc2)c1)C1CC1 (configuration not stated)
O=C1/C(=C\c2ccc(O)cc2)CCC1CNc1ccc(Cl)cc1 (configuration not stated)
O=C1C2C3C=CC(C3)C2C(=O)N1c1ncc([N+](=O)[O-])s1 (configuration not stated)
NNc1cccc(C=Cc2ccccc2)cc1=O
COc1ccc(-c2nnc(-c3ccc4ccccc4c3)o2)cc1
Cc1nc(N)sc1-c1ccccc1
NC(=O)C1(Nc2ccc(-c3ccccc3)cc2)CCCC1
CCN(CC)CCCN1C(=O)C(=O)/C(=C(/O)c2c(C)nc3ccccn23)C1c1ccc(C)o1 (configuration not stated)
O=C1OC(Oc2ccc(Br)cc2)(c2ccccc2)c2ccccc21 (configuration not stated)
CN(C)C(=S)N=c1ssc(=S)n1Cc1ccco1
CN(C(=O)c1cccc(NC(=O)Cc2cccc(NC(=O)C3CCCN(C(=O)C4CC4)C3)c2)c1)C1CCC1 (configuration not stated)
O=C(NNC(=O)c1ccccc1O)c1ccccc1O
O=C1CC(c2ccccc2)C(=O)N2C(=O)CC(c3ccccc3)C(=O)N12 (configuration not stated)
Nc1ccc2c(c1)C(=Cc1cccnc1)c1ccccc1-2
CC(=O)c1ccc(NC(=O)C(C)OC(=O)c2ccc(NS(=O)(=O)c3ccc4[nH]c(=O)[nH]c4c3)cc2)cc1 (configuration not stated)
CCOc1ccccc1NC(=S)C(=C([O-])c1ccc2c(c1)OCCO2)[n+]1ccc(CC)cc1
O=C1C(Cl)=C(Oc2ccccc2)C(=O)c2ccccc21
CSc1ncnc2c1ncn2CC(=O)C1CCC2C3CCC4=CC(=O)CCC4(C)C3CCC12C (configuration not stated)
O=S(=O)(O)c1cc2onnc2c2ccccc12
CCOC(=O)c1ccc2[nH]c(C)c(CN3CCN(C)CC3)c(=O)c2c1
COC1=CC(=O)OC(c2ccc(OC)cc2)C1 (configuration not stated)
CCOC(=O)c1ccccc1OC(=O)Oc1ccccc1C(=O)OCC
COc1ccc(CCN2CC(C(=O)OCC(=O)NCc3ccccc3Cl)CC2=O)cc1OC (configuration not stated)
O=C(CNC(=O)c1cc(S(=O)(=O)N2CCOCC2)ccc1N1CCCC1)Nc1ccc(F)c(F)c1
COc1cc2[nH]c(O)c(C=O)c2cc1OC
Cc1ccc(Nc2c(O)nc[nH]c2=O)cc1C
NC(=O)C1(Nc2ccc([N+](=O)[O-])cc2)CCCC1
O=C1COc2c1ccc(O)c2O
O=C(Cc1ccc(Cl)cc1)c1ccccc1
c1ccc2c(c1)OC1OC2Oc2ccccc21
CCc1ccc(C(=O)C(C)OC(=O)CN2C(=O)NC3(CCCC3)C2=O)cc1 (configuration not stated)
CCOC(=O)C1CCCN(C(=O)Cn2ncc3c(=O)oc4ccc(C)cc4c32)C1 (configuration not stated)
CC(=O)OCC1(O)CC23CCC4c5ccoc5CCC4(C)C2CCC1C3 (configuration not stated)
CC(=O)CSc1nc(CCc2ccccc2)c(C#N)c(=O)[nH]1
CCN(CC)CCCC(C)n1c2nc(=O)[nH]c(=O)c-2nc2cc(Cl)ccc21 (configuration not stated)
c1ccc(-c2c[nH]c(-c3ccccc3)c2)cc1
O=C(NCC1(N2CCCCC2)CCCCC1)c1cccc(S(=O)(=O)Nc2ccccc2Cl)c1
COc1ccc(S(=O)(=O)N2C[C@H]3CON(C)[C@H]3C[C@H]2c2cccc(Br)c2)cc1
CC(C)c1cc(N=O)cc(C(C)C)c1O
COC(=O)CC(CC(=O)OC)n1cccc1
CCOc1ccc(/C=C(/C#N)c2nnc(N3CCOCC3)n2-c2ccccc2)cc1OC
O=C(Cc1ccc(NC(=O)C2CCCN(C(=O)C3CCCCC3)C2)cc1)Nc1cccc(C(=O)N2CCCCC2)c1 (configuration not stated)
Cc1[nH]c(N)nc(=S)c1CCCNc1ccccc1
CC(=NNC(=O)c1ccncc1)c1ccc(Cl)c(Cl)c1
O=C(CCCCCCCC(=O)N1CCCCC1)N1CCCCC1
NC(=O)C1(N2CCCC2)CCN(Cc2ccccc2)CC1
CCOc1cc(C(=O)N(Cc2ccccc2)c2ccc(C)cc2)ccc1OCC(=O)N1CCOCC1
CN(C(=O)c1ccc(NC(=O)Cc2cccc(NC(=O)C3CCN(C(=O)c4ccccc4)CC3)c2)cc1)C1CC1
COCC(=O)N(C)[C@H]1C[C@H]2c3cc(Oc4ccccc4C)ccc3CCN2C(=O)[C@H]1[C@H](C)O
CCN(CC)S(=O)(=O)c1cccc(NC(=O)c2ccc(S(=O)(=O)N3CCCC3)cc2)c1
CCOC(=O)CCC(NC(=O)c1ccc(CNc2nc3cc(C(F)(F)F)ccc3nc2C(=O)OCC)cc1)C(=O)OCC (configuration not stated)
N#CC1(Nc2ccc(-c3ccc(Cl)cc3)cc2)CCCC1
O=C(O)C(c1cccs1)C1(O)CCCCC1 (configuration not stated)
COc1ccccc1NC(=O)N(O)C1(C#N)CCCCC1
CC(C)Cc1nnc(N)s1
Cn1c(N)cc(=O)n(C)c1=S
CN1C(c2ccc(F)cc2)=CS/C1=C(/C#N)c1nnc2n1-c1ccccc1SC2
COc1ccc2c(c1)c(=Cc1ccc(N(C)C)cc1)c1cc(-c3ccccc3)[n+](C)n12
O=C(Nc1cccc(Br)c1)C1CC(=O)N(C2CCCC2)C1 (configuration not stated)
Cc1cc(OCCCC(=O)Nc2cc(S(=O)(=O)N3CCOCC3)ccc2N2CCOCC2)ccc1Cl
Cc1cc(NC(=O)C(C)SCC(=O)Nc2cccc(S(=O)(=O)N3CCCCCC3)c2)no1 (configuration not stated)
Oc1ccc(-c2nc3ccccc3nc2-c2ccc(O)cc2O)c(O)c1
CSCCC(NS(=O)(=O)c1ccc(C)cc1)C(=O)N(C)CC(=O)Nc1ccccc1Br (configuration not stated)
CCCCN1CC(COc2ccccc2)Oc2cccc(F)c2S1(=O)=O (configuration not stated)
CC(C)=CCc1ccc(O)c(=O)cc1C(C)C
CC1(C)C(=O)CCC2(C)C1=CCC1C2C(=O)CC2(C)C1CCC2(O)C(=O)CO (configuration not stated)
COC1=CC(=O)OC(C)(c2ccccc2)C1 (configuration not stated)
O=C(NCC1CCCCC1)NCC1CCCCC1
Cc1ccc(NC(=O)C(C)OC(=O)C2CC3CCCC(C2)C3=O)cc1S(=O)(=O)N1CCOCC1 (configuration not stated)
COc1ccc(CNC(=O)COC(=O)C2=Cc3ccccc3OC2)cc1
COC1C(CO)OC(n2cnc3c(=S)nc(N)[nH]c32)C1O (configuration not stated)
O=C(c1cccc(S(=O)(=O)N2CCCCCC2)c1)N1CCN(Cc2ccccc2)CC1
O=C1NC(c2ccccc2)Cc2ccncc21 (configuration not stated)
CN1CCOC1c1ccc(C2OCCN2C)cc1 (configuration not stated)
CC1CCCN(C(=O)Cn2c(=O)oc3cc(S(=O)(=O)N4CCCCC4C)ccc32)C1 (configuration not stated)
O=C(Cc1ccc(NC(=O)C2CCCN(C(=O)CCc3ccccc3)C2)cc1)Nc1ccc(C(=O)N2CCOCC2)cc1 (configuration not stated)
CCOc1ccc(S(=O)(=O)N2CCN(C(=O)c3oc4ccccc4c3C)CC2)cc1
CN(C(=O)c1cccc(NC(=O)Cc2ccc(NC(=O)C3CCN(C(=O)C4CCCCC4)CC3)cc2)c1)C1CCC1
COc1cc2c(cc1OC)C1C(=O)c3cc(OS(C)(=O)=O)c(OC)cc3C1N(C)C2=O (configuration not stated)
Nc1cc(=O)n(Cc2ccccc2)c(=O)n1Cc1ccccc1
c1ccc(CNc2ncnc3[nH]ncc23)cc1
C[n+]1cccc(C(=O)O)c1
O=S(=O)(Cc1ccc(Cl)cc1Cl)c1ccc(Cl)cc1
CCOC(=O)[C@H]1[C@H]2COc3ccc(Br)cc3[C@@H]2N2C(=O)CN(C)C(=O)[C@@]12C
O=[N+]([O-])c1cccc(C=NN=Cc2ccccc2O)c1
O=C(Nc1ccc2ccccc2c1[N+](=O)[O-])c1ccccc1
COc1ccc(NS(=O)(=O)c2ccc(N3CCOCC3)c(NC(=O)/C=C/C(=O)O)c2)cc1
Cc1nc2ccc(N)nc2nc1C
CCOC(=O)C(CO)NC(=O)C1(NC(C)=O)CCCC1 (configuration not stated) (Ac-[Ac5c]-[ξS]-OEt)
COc1ccc(N=C2C=CC(=O)O2)cc1
C/C(=N\Nc1ccc(Cl)nn1)c1ccccc1O
O=C(NNC(=O)c1ccc2ccccc2c1)c1ccc(Cl)cc1
COC(=O)Cc1nc2c(N)nc(N)nc2[nH]c1=O
CC(C)OC(=O)c1ccc(NCc2cc(O)ccc2O)cc1Cl
Cc1cc([N+](=O)[O-])c(=O)[nH]c1C
O=C(O)c1ccc(NN=CC2=C(N3CCOCC3)/C(=C/c3ccccc3)CC2)cc1
CCN1C[C@@H]2[C@@H]3C(=O)N(C)C(=O)[C@@H]3[C@](C)(C1=O)N2C(=O)c1ccccc1
COc1ccc(Br)cc1/C=N/Nc1ccc(S(=O)(=O)Nc2ccccc2C(=O)O)cc1[N+](=O)[O-]
O=C(Nc1c[nH]c(=O)[nH]c1=O)OCc1ccccc1
O=C(Nc1ccn(CCCNCc2ccc3[nH]ccc3c2)c(=O)n1)OCc1ccccc1
CCCCNCCS(=O)(=O)NCc1ccccc1
COc1ccc2nc(N3C(=O)C(O)=C(C(=O)c4ccco4)C3c3ccco3)sc2c1 (configuration not stated)
COc1ccc(C(CNC(=O)c2cccc(S(=O)(=O)Nc3ccc(Br)cc3)c2)N(C)C)cc1 (configuration not stated)
CCCCC(=O)NC(c1ccc(OC)c(OC)c1)c1ccc2cccnc2c1O (configuration not stated)
O=c1[nH]c(=S)[nH]c(O)c1/C=C1\C=Nc2ccccc21
